Most compounds without a hit are left out; they make up all but 2.6% or so of the library.
B2AR arrestin ag = qHTS assay of beta-arrestin-biased ligands of beta2-adrenergic receptor: NCGC Sytravon Library Screen. Beta-2 adrenergic receptor (Homo sapiens), P07550. HTLA Tango cells, beta-arrestin recruitment, luciferase luminescence, 18 h. Potency, µM (top dose mostly 46.1 µM), usual class: activators. 44,000 tested, under 10 active. AID 1347077, 2019;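 also: potency is read from the fitted curve at half-maximal effect; 0% = DMSO and full agonism = EC100 isoproterenol or metaproterenol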
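First, Tango cells carrying beta2-AR and beta-arrestin fusions received compound up to 46 microM. After 18 hr at 37 degrees C, luciferase substrate was added for 15 minutes, then luminescence gave %Activity for curve fitting.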
GALK inh = qHTS Assay for Inhibitors of Human Galactokinase (GALK): NCGC Sytravon Library Screen. P51570. Potency, µM (series often up to 57.5 µM), without a hit: at the top dose activity, negative = inhibition, usual class: inhibitors. recombinant GALK, Kinase-Glo ATP luminescence, 1 h. 44,000 tested, under 10 active;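 also: plate controls were full GALK reaction for no effect and reaction lacking GALK for full effect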
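5 nM GALK; 35 uM ATP; 100 uM D-galactose; 20 mM HEPES pH 8.0, 5 mM MgCl2, 60 mM NaCl, 1 mM DTT, 0.01% BSA; 1 h RT; Kinase-Glo Plus luminescence.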
TSG101-PTAP inh = qHTS Validation Assay for Inhibitors of HIV-1 Budding by Blocking the Interaction of PTAP/TSG101: Sytravon Library Screen. AID 1347069, 2019. 44,000 tested, under 10 active. Potency, µM (series often up to 115 µM), most hits filed as inhibitors. Fluorescence polarization, FITC-PTAP peptide/Tsg101, 20 min. Tumor susceptibility gene 101 protein (Homo sapiens), Q99816; also: potency is read from the fitted curve at half-maximal effect; 0% is about no effect
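Fluorescence polarization binding of Tsg101 binding domain (10 uM final) to FITC-labeled PTAP-motif peptide (50 nM final) in HEPES pH 7.5/NaCl/Tween 20/EDTA/TCEP buffer; 20 min at r.t. Actives by curve class, <25 µM, efficacy <60% inhibition.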
GALC G270D act = A Novel Cell-Based Assay to Identify Small Molecules for B -Galactocerebrosidase | 145M-Twi-hGALC-G270D cells (Twitcher mouse brain line with human GALC G270D), HMU-beta-Gal fluorescence, 48 h | AID 1159614, 2016 | 0.1% of 45,000 active | P54803 | Potency, µM (highest dose often 57.5 µM), actives largely listed as activators; also: potency is read from the fitted curve at half-maximal effect; 0% is about no effect; nearly all actives have a fitted effect of over 65% in size
Target sequence (P54803 whole entry G286D): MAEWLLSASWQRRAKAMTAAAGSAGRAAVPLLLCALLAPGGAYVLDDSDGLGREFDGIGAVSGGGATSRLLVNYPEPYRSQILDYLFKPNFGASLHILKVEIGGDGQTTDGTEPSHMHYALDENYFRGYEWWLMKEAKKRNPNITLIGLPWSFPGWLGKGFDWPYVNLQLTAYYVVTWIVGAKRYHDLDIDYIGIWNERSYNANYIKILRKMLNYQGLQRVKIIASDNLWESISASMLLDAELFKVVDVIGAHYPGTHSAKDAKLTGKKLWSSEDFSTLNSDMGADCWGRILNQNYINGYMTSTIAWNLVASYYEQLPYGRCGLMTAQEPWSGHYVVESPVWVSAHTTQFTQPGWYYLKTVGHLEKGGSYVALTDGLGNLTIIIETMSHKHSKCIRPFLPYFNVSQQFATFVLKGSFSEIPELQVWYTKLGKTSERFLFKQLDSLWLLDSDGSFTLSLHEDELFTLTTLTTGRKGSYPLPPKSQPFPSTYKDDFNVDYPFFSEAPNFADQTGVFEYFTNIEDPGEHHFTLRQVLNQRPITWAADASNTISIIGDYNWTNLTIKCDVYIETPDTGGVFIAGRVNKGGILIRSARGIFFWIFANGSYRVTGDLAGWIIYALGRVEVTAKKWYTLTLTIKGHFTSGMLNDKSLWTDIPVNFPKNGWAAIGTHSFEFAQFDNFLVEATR
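Brain-derived Twitcher mouse 145M-Twi cells stably expressing human GALC-G270D or wild-type GALC, treated live, then residual GALC activity read by fluorescence of HMU-b-Gal substrate (0.1 mM final) in citrate-phosphate buffer pH 5.2 with sodium taurocholate. Signal increase indicates enhancement.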
DRV1 agonist = qHTS for Agonists of Human Resolvin D1 Receptor DRV1 | Probable G-protein coupled receptor 32 (Homo sapiens), O75388 | CHO-K1 GPR32 beta-arrestin PathHunter luminescence, 90 min; zero percent set by DMSO-only wells | activation, % at 76.9 µM | 2.5% of 48,000 active;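 active = activation of at least 60% and not above a set upper limit, about 1 call in 100 departs from these limits; inconclusive = activation of 40% to 60%, or above that upper limit; inactive = activation under 40%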; also: 0% is about no effect
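Using DMSO wells as EC0, agonist-induced signal was taken as chemiluminescence from beta-Gal reconstituted upon beta-arrestin recruitment to GPR32 in CHO-K1 cells after 90 min compound treatment.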
Active calls of the source: *; i = inactive; ? = inconclusive; / = no result given. Unless noted, calls follow the shape of the dose curve; as a rule, active = well fitted curve in the direction sought with a large enough effect; inconclusive = small, poorly fitted or top-dose-only effect, or another doubt; inactive = no such curve, though single readings can be large; an effect the other way counts as inactive or inconclusive.

SMILES	B2AR arrestin ag	GALK inh	TSG101-PTAP inh	GALC G270D act	DRV1 agonist
CCCOc1ccc(C(=O)Nc2cccc(-c3nc4ccccc4[nH]3)c2)cc1	i	5.7%	i	i	82.5*
CC(=O)NCCc1nc2ccccc2n1CCCCOc1ccc(Cl)cc1	i	8.0%	i	i	76.5*
COc1ccc(-c2cc(C(F)(F)F)nc(S(C)(=O)=O)n2)cc1	i	0.0%	i	i	108.5*
COc1ccc(CNC(=O)Cn2c(=O)oc3cc(S(=O)(=O)N4CCCCCC4)ccc32)cc1	i	2.3%	i	i	60.6*
CCCCC[C@H](O)C=C[C@H]1[C@H](O)CC(=O)[C@H]1CC=CCCCC(=O)O	/	/	/	i	2.7
CC(=O)Nc1ccc(S(=O)(=O)NCc2cccn2Cc2cccc(C)c2)cc1	i	0.6%	i	i	87.9*
COc1ccc(C)cc1NC(=O)c1nnn(CC(=O)Nc2c(C)cccc2C)c1N	i	-1.3%	i	i	1.6
O=C(NCCc1nc2ccccc2n1CCCOc1ccc(Cl)cc1)C1CCCCC1	i	2.7%	i	i	18.5
CCOc1ccc(S(=O)(=O)NCCc2c(C)[nH]c3c(Cl)cccc23)cc1C	i	8.2%	i	i	24.8
N#C/C(=C1/SC[C@@H](c2ccc(Cl)cc2Cl)S1)n1ccnc1	/	/	/	i	-37.5
CCc1ccc(CNC(=O)COc2cc(=O)n(CC)c3ccccc23)cc1	i	0.4%	i	i	116.9*
COc1ccc(S(=O)(=O)N2CCC(n3c(C)nc4cccnc43)CC2)cc1Cl	i	3.9%	i	/	70.1*
CC(C)NCCCC1(C(N)=O)c2ccccc2-c2ccccc21	/	/	/	i	-29.0
Cc1nc(C)c(-c2ccc(SCC(=O)Nc3ccc(Br)cc3)nn2)s1	i	0.7%	i	i	15.0
